# The campaign covered roughly 310,000 compounds. About 11,000 (3.5%) were called active. Another 4% or so got no clear call; they are omitted. Only a selection was taken, and actives are over-represented in it overall. A number with no mark means an inactive call. The call rests on the fitted dose curve; in most records, active means well fitted inhibition curve with a large enough effect; inconclusive means small, poorly fitted or top-dose-only effect, or another doubt; inactive means no such curve, though single readings can be large or run the other way.
# Target: 4'-phosphopantetheinyl transferase ffp (Bacillus subtilis) (UniProt Q9F4F7)
# Experiment: qHTS Assay for Inhibitors of Bacillus subtilis Sfp phosphopantetheinyl transferase (PPTase);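 further: the enzyme is Sfp with the accession as filed and its product quenches rhodamine fluorescence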;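 on largest response in the series, negative = inhibition: 0% = enzyme reaction without inhibitor and -100% = no enzyme wells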
# Conditions: Biochemical Sfp PPTase activity
# Procedure, shortened: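 With Hepes-Na pH 7.6 buffer containing 10 mM MgCl2, Sfp (15 nM) modified BHQ-2-YbbR (12.5 uM) using rhodamine-CoA (5 uM). Two reads 30 minutes apart at 525/598 nm yielded each well's rate.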
# Potency means the concentration at half of the fitted maximal effect.
SMILES,"largest response in the series, negative = inhibition [%]",Potency
OCC(CO)NC1C[C@](O)(CO)[C@@H](O)[C@H](O)[C@H]1O (stereo partly specified),7.78,–
O=C(N/N=C/c1ccccn1)c1cccc(NC(=O)c2ccc(Cl)cc2)c1,10.1,–
CSc1nnc2ccc(-c3ccc(C)cc3)nn12,4.27,–
COC(=O)c1c(NC(=O)c2cccs2)sc2c1CCCC2,6.07,–
COc1ccc(C2=NS(=O)(=O)N(C)C(C(=O)N3CCCCC3)=C2)cc1,1.59,–
Cc1csc(NC(=O)Nc2ccccc2[N+](=O)[O-])n1,-6.55,–
Cc1ccc(-c2nc3ccccc3[nH]c2=O)cc1,9.46,–
CC(C)(C)OC(=O)N1CCC(C(=O)NNC(=O)c2ccc(Cl)cc2Cl)CC1,5.93,–
CCC(C)Sc1nc2c(cnn2-c2ccc(F)cc2)c(=O)[nH]1 (stereo unspecified),-3.22,–
CCOc1ccc2[nH]c(=O)c(C(c3nnnn3CCOC)N3CCOCC3)cc2c1 (stereo unspecified),17.1,–
C/C(=N\NC(=O)c1cc(-c2ccc(O)cc2)nc2ccccc12)c1cccnc1,0.726,–
COc1ccc(C(=O)OCC(=O)Nc2cccc(C(C)=O)c2)cc1OC,11.4,–
Cc1nnc(N/N=C/c2cccs2)[nH]c1=O,–,89.1 µM (active)
CC(=O)N1CC[n+]2c(-c3ccc([N+](=O)[O-])cc3)csc21,–,5.62 µM (active)
CSc1cc(C)[nH]c(=O)n1,7.92,–
O=C(/C=C/c1cccc(F)c1)NC1CC1,29.9,–
Cn1c(=O)c2c(nc(NCc3ccccc3)n2CC(N)=O)n(C)c1=O,10.1,–
NC(=O)c1c(NC(=O)CSc2nc(N)cc(=O)[nH]2)sc2c1CCCC2,-28,–
O=C(COC(=O)c1cccs1)Nc1ccccc1Cl,3.72,–
COc1cc(CNCc2ccc(OC)c3ccccc23)cc(OC)c1OC,-22.2,–
O=C1CCCN1CCCNC(=S)Nc1ccc(F)c(Cl)c1,–,14.1 µM (active)
Oc1ccc(/C=N/Nc2ccc(C(F)(F)F)cn2)cc1O,–,28.2 µM (active)
O=[N+]([O-])c1cccc2ncccc12,8.82,–

SMILES,"largest response in the series, negative = inhibition [%]",Potency
COc1cccc(OC)c1C(=O)NC(=S)NCc1ccco1,-3.61,–
COc1ccc(C=Nc2cccc3ncccc23)cc1,-8.45,–
CCOC(=O)c1c(N)sc(C(C)=O)c1C,-34.1,–
O=C(CC1C(=O)NCCN1C(=O)c1ccc([N+](=O)[O-])cc1)Nc1cccc(Cl)c1 (stereo unspecified),5.33,–
COc1ccccc1-n1cn[nH]c1=S,-24.2,–
COC(CNC(=O)c1ccc2c(c1)ncn2-c1cc(C)cc(C)c1)OC,8.91,–
O=C(Cc1cccs1)Nc1cccc(-c2nc3ccccc3[nH]2)c1,9.29,–
COc1ccc(CCN2C(=O)C3CC=C(C)CC3C2=O)cc1OC (stereo unspecified),7.59,–
COc1ccc(CN2CCNC(=O)C2CC(=O)NCc2cn[nH]c2-c2ccccc2)c(F)c1 (stereo unspecified),15.4,–
CCCCCCCC/C=C\CCCCCCCC(=O)NCC(=O)O,8.62,–
O=C(Cc1ccc(Cl)cc1)NC1CCS(=O)(=O)C1 (stereo unspecified),11.6,–
O=C(COc1ccc(Cl)cc1Cl)N/N=C/c1ccccn1,-29.7,–
CCOc1ccc2[nH]c(=O)c(CN(CCCO)S(=O)(=O)c3ccc(F)cc3)cc2c1,2.06,–
Cc1ccc2c(c1)N(CC(=O)NCC1CCCO1)C(=O)CO2 (stereo unspecified),20.7,–
CCCCOC(=O)Cn1c(=O)n(CC(=O)OCCCC)c2cc(C)ccc21,7.32,–
Cc1noc(C)c1/C=N/Nc1ccc2ccccc2n1,25.3,–
O=C(Nc1ccccc1)c1nnsc1S(=O)(=O)c1ccc(Cl)cc1,–,11.2 µM (active)
Cc1[nH][nH]c(=O)c1C(c1ccc2c(c1)OCO2)c1c(C)[nH][nH]c1=O,5.9,–
CCOC(=O)C1CCN(S(=O)(=O)c2c(C)noc2C)CC1,0.623,–
Cc1ccccc1N1CCN(CC(=O)NCc2ccc(Cl)cc2)CC1,9.8,–
CCC(c1nnnn1Cc1ccco1)N(CCc1ccccc1)Cc1cc2cccc(C)c2[nH]c1=O (stereo unspecified),–,25.1 µM (active)
COc1ccccc1Oc1ccc(N2CC(C(=O)OCC(=O)c3ccc(F)cc3)CC2=O)cc1 (stereo unspecified),-1.84,–
COc1ccc(C(=O)COC(=O)Cn2cnc3c2c(=O)n(C)c(=O)n3C)c(OC)c1,2.93,–

SMILES,"largest response in the series, negative = inhibition [%]",Potency
CCCOC(=O)Nc1sc2c(c1C(=O)OCC)CCC2,–,14.1 µM (active)
Cn1nc(-c2ccccc2)c2cc([N+](=O)[O-])ccc21,15.4,–
CCc1ccc(-c2nn(-c3ccccc3)cc2CSC(=N)N)cc1,–,39.8 µM (active)
COc1cccc(CN2CCN(Cc3ccc4cccc(F)c4n3)CC2CCO)c1 (stereo unspecified),13.8,–
COc1cc(/C=C2\SC(=O)NC2=O)ccc1OCc1ccc(Cl)nc1,-9.24,–
CCc1nc2ccc(C(=O)N3CCN(c4cccc(Cl)c4)CC3)cc2nc1CC,-10.1,–
Cc1cccc(NC(=O)C2CCCN(C(=O)NCc3ccccc3)C2)c1C (stereo unspecified),5.34,–
CCCCCCn1c(SCC(=O)c2ccccc2)nc2c1c(=O)[nH]c(=O)n2C,-15.2,–
COc1cc(CN2CCN(Cc3ccc(C)cc3)CC2)c([N+](=O)[O-])cc1OC,–,56.2 µM (active)
Cc1cc(OC(=O)c2ccc(OC(C)C)cc2)c([N+](=O)[O-])c(=O)[nH]1,16.6,–
COCCN(C(=O)CCC(=O)Nc1nccs1)C(C(=O)NCCC(C)C)c1ccc(F)cc1 (stereo unspecified),9.51,–
CCCCNc1nc(C)nc2c1nc(-c1ccccc1)n2CCCCN(CC)CC,23.3,–
O=c1[nH]c(-c2cccs2)nc2ccccc12,-0.0388,–
O=C(Nc1cc(C(F)(F)F)ccc1Cl)c1cc(C2CC2)on1,15.4,–
Cc1nc2ccccc2c(=O)n1Cc1ccc([N+](=O)[O-])cc1,-0.474,–
COc1ccccc1N1CCN(/N=C/c2ccc(O)cc2O)CC1,-7.55,–
Cc1ccc(S(=O)(=O)NCc2ccc(C(=O)NC3CCC(C)CC3)cc2)cc1 (stereo unspecified),17,–
O=C1CC(Sc2ncn[nH]2)C(=O)N1c1ccccc1 (stereo unspecified),–,56.2 µM (active)
O=C(N/N=C/c1cc(Cl)cc([N+](=O)[O-])c1O)C(O)(c1ccccc1)c1ccccc1,-0.479,–
COC(=O)C1=C(N)Oc2cc(C)[nH]c(=O)c2C1c1ccc(Cl)cc1 (stereo unspecified),1.3,–
CCN(C(=O)CSc1ncn[nH]1)c1cccc2ccccc12,–,39.8 µM (active)
COC(=O)CNC(=O)c1cc(-c2ccncc2)nc2ccccc12,8.93,–
COC(=O)CN1C(=O)[C@H]2[C@@H](C3CC3)N3C(=O)CN(Cc4ccc(-c5ccccc5)cc4)C(=O)[C@@]3(Cc3ccccc3)[C@H]2C1=O,13,–

SMILES,"largest response in the series, negative = inhibition [%]",Potency
COc1ccc(/C=C2\SC(=S)N(CCC(=O)Nc3cccc(C(=O)O)c3)C2=O)cc1OC,-8.44,–
Cc1ccc(NS(=O)(=O)c2ccc(-c3ccc(=O)[nH]n3)o2)c(C)c1,23.5,–
CC(C)[C@@H](OCc1ccccc1)[C@H](C)/C=N\OC[C@@H](C)[C@H](OCc1ccccc1)C(C)C,6.88,–
O=C(CC(n1cncn1)C(Cl)(Cl)Cl)c1ccc([N+](=O)[O-])cc1 (stereo unspecified),–,44.7 µM (active)
CCOC(=O)C1Sc2[nH]c(=O)sc2C(c2ccc(Cl)cc2)C1C(=O)OCC (stereo unspecified),–,22.4 µM (active)
COc1ccc2[nH]c(=S)cc(C)c2c1,–,39.8 µM (active)
Cc1cc(N(C)C)nc(Cl)n1,-4.8,–
COC(=O)c1c(NC(=O)COc2ccc(Cl)cc2Cl)sc2c1CC(C)(C)NC2(C)C,-6.17,–
Cc1cc(S(=O)(=O)NCC(C)C)ccc1OCC(=O)NC1CC1,18.8,–
COc1ccccc1OCC(O)CN1CCOCC1 (stereo unspecified),15.2,–
C=CCn1c(C23CC4CC(CC(C4)C2)C3)n[nH]c1=S,14.6,–
COc1ccc2c(c1)O[C@@H](c1ccc3c(c1)OCO3)[C@H](OC(=O)NCc1ccco1)C2=O,1.2,–
O=c1nc2s/c(=C\c3ccco3)c(=O)n2nc1Cc1ccccc1,–,28.2 µM (active)
O=C(NCc1ccco1)c1cccn2c(=O)c3c4c(sc3nc12)CCCC4,–,44.7 µM (active)
CN(C(=O)COC(=O)c1cc(-c2ccco2)nc2ccccc12)C1CCS(=O)(=O)C1 (stereo unspecified),–,28.2 µM (active)
CN(Cc1ccccc1)C(=O)C1CCCN(c2ncnc3c2nc2n3CCCCC2)C1 (stereo unspecified),-5.59,–
Cc1ccc(-c2c3c(=O)n(C)c(=O)n(C)c3cn2-c2ccccc2O)cc1,–,56.2 µM (active)
COc1ccc(Nc2nc(-c3cccnc3)nc3ccccc23)cn1,5.49,–
Oc1c(C(c2cccs2)N2CCN(c3ccc(F)cc3)CC2)sc2ncnn12 (stereo unspecified),13.9,–
CSC(=S)N/N=C/c1c[nH]c2ccccc12,7.95,–
CCOc1ccccc1NC(=S)NC(=O)CCc1ccccc1,-1.83,–
COC(=O)c1ccc(COc2ccc(/C=C/C(=O)c3ccc(OC)c(CSCC(=O)O)c3)cc2OC)cc1,-20.4,–

# Reference: PubChem BioAssay AID1490 (National Center for Advancing Translational Sciences (NCATS), 2009)
